The values below come from PubChem BioAssay (NCI).

Holding throughout (test): NCI-60 one-dose screen, 48 h (100 = growth as untreated, 0 = no growth, -100 = all killed)
One test relates to SK-MEL-2 melanoma. As to conditions: 10 µM unless noted.
A further test deals with EKVX NSCLC. As to conditions: 10 µM unless noted.
Another test concerns SN12C renal. As to conditions: 10 µM unless noted.
The subject of another test is UO-31 renal. As to conditions: 10 µM unless noted.
For the next test, the system named is TK-10 renal. As to conditions: 10 µM unless noted.
A further test relates to A498 renal. As to conditions: 10 µM unless noted.
Another test concerns CCRF-CEM leukemia. The following applies: 10 µM unless noted.
In the next test the test system is MOLT-4 leukemia. The following applies: 10 µM unless noted.
For a further test, the system named is SR leukemia. The following applies: 10 µM unless noted.
The next test has as its system RPMI-8226 leukemia. The following applies: 10 µM unless noted.
The next test deals with OVCAR-8 ovarian. The following applies: 10 µM unless noted.
The next test concerns OVCAR-5 ovarian. As to conditions: 10 µM unless noted.
Another test concerns OVCAR-4 ovarian. As to conditions: 10 µM unless noted.
In a further test the test system is SK-OV-3 ovarian. The following applies: 10 µM unless noted.
The next test deals with IGROV1 ovarian. As to conditions: 10 µM unless noted.
The test system of a further test is OVCAR-3 ovarian. As to conditions: 10 µM unless noted.
The subject of a further test is HS 578T breast. The following applies: 10 µM unless noted.
The next test relates to NCI/ADR-RES ovarian. The following applies: 10 µM unless noted.
A further test concerns CAKI-1 renal. The following applies: 10 µM.

The structures appear in SMILES notation. This is part of a sample that, as a whole, favours compounds with a hit. Of some 83,000 tested, about 20% had one in any assay.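 Growth was measured after 48 h exposure to one concentration of compound in 96-well plates. Values under 10 count as active.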 Unmarked numbers belong to inactive results. Activity calls are given as the source filed them.

Consider `O=S(=O)(O)c1ccc(F)cc1`, for which the growth in the test on SK-MEL-2 melanoma was 93.6%; in the test with EKVX NSCLC it was 101%; in the test with SN12C renal, 111%; in the test on UO-31 renal, 86.4%; with TK-10 renal, 90.2%; in the test on A498 renal, 101%. Also, the growth was 90.6% with CCRF-CEM leukemia; 98.5% with MOLT-4 leukemia; 101% in the test with SR leukemia; 100% in the test with RPMI-8226 leukemia; 116% with OVCAR-8 ovarian; 111% in the test on OVCAR-5 ovarian. Further, the growth with OVCAR-4 ovarian is 105%; in the test with SK-OV-3 ovarian, 102%; in the test with IGROV1 ovarian, 98.8%; in the test with OVCAR-3 ovarian it was 106%; in the test with HS 578T breast, 102%.

Consider `Cc1ccc(/C=C2/C(=O)Nc3cc(Cl)c(-c4csc(N)n4)cc32)cc1`, for which the growth is 49.3% in the test with SK-MEL-2 melanoma; 62.1% in the test on EKVX NSCLC; 81% in the test on SN12C renal; 67.4% in the test on UO-31 renal; 115% with TK-10 renal; 79.3% in the test with A498 renal. Also, the growth in the test with CCRF-CEM leukemia was 43.5%; with MOLT-4 leukemia it was 51.3%; in the test on SR leukemia, 23.9%; with RPMI-8226 leukemia it was 50%; in the test on OVCAR-8 ovarian it was 82.6%; in the test with OVCAR-5 ovarian, 102%. The growth in the test with OVCAR-4 ovarian is 68.7%; in the test with SK-OV-3 ovarian it was 77.7%; with IGROV1 ovarian, 59.7%; in the test on OVCAR-3 ovarian, 59.8%; in the test on HS 578T breast it was 63.7%; in the test with NCI/ADR-RES ovarian, 82.9%.

As for `Cc1ccc(Cn2cc(COc3ccc4c5ccnc(C)c5n(CCCc5ccccc5)c4c3)nn2)cc1`, the growth in the test with SK-MEL-2 melanoma was 94.7%; in the test on EKVX NSCLC, 80.7%; in the test with SN12C renal it was 94.5%; in the test on UO-31 renal it was 55.7%; with TK-10 renal it was 97.8%; with A498 renal, 73.5%. Moreover, the growth is 91.9% with CCRF-CEM leukemia; 78.2% with MOLT-4 leukemia; 81.9% in the test on SR leukemia; 64.2% in the test on RPMI-8226 leukemia; 94.2% in the test on OVCAR-8 ovarian; 103% in the test with OVCAR-5 ovarian. Moreover, the growth is 96% in the test on OVCAR-4 ovarian; 96.9% in the test on SK-OV-3 ovarian; 87.5% in the test with IGROV1 ovarian; 92.6% in the test with OVCAR-3 ovarian; 89.8% in the test on HS 578T breast; 76.4% in the test on NCI/ADR-RES ovarian.

For `Cc1cc(Nc2ccc(Cl)c(Cl)c2)nc(N)n1`, the growth in the test on SK-MEL-2 melanoma was 102%; with EKVX NSCLC, 54.7%; with SN12C renal, 106%; with UO-31 renal it was 86.2%; in the test with TK-10 renal, 87.3%; in the test with A498 renal, 78.8%. Also, the growth with CCRF-CEM leukemia was 98.5%; in the test with MOLT-4 leukemia, 78.8%; in the test with SR leukemia it was 78%; with RPMI-8226 leukemia, 80.9%; with OVCAR-8 ovarian it was 107%; in the test on OVCAR-5 ovarian it was 105%. For the same compound, the growth with OVCAR-4 ovarian is 92.8%; in the test with SK-OV-3 ovarian, 105%; with IGROV1 ovarian, 114%; in the test with OVCAR-3 ovarian, 98.9%; with HS 578T breast, 92.6%; with NCI/ADR-RES ovarian, 98.3%.

As for `C=CC(=O)NC(=O)Nc1ccccc1Cl`, the growth in the test on SK-MEL-2 melanoma is 86%; in the test with EKVX NSCLC, 94.7%; in the test on SN12C renal it was 83.5%; in the test with UO-31 renal, 59.8%; with TK-10 renal, 45.2%; in the test on A498 renal, 109%. The growth in the test with CCRF-CEM leukemia was 37.2%; in the test with MOLT-4 leukemia, 39.6%; in the test on SR leukemia, 39.8%; in the test on RPMI-8226 leukemia, 21.4%; in the test on OVCAR-8 ovarian, 84.5%; in the test on OVCAR-5 ovarian, 111%. Besides, the growth in the test on OVCAR-4 ovarian was 103%; in the test with SK-OV-3 ovarian it was 87.3%; with IGROV1 ovarian, 88.2%; in the test on OVCAR-3 ovarian it was 68.7%; with HS 578T breast, 96.8%; with NCI/ADR-RES ovarian, 105%.

As to `COc1cc([C@@H]2c3cc4c(cc3C(OC3O[C@@H]5COC(C)O[C@H]5[C@H](O)[C@H]3O)C3COC(=O)[C@@H]32)OCO4)cc(OC)c1O` (some centres not stated), the growth was 74.6% in the test with SK-MEL-2 melanoma; 57.8% with EKVX NSCLC; 13% in the test with SN12C renal; 64.3% in the test on UO-31 renal; 72.5% in the test with TK-10 renal; 9.12% (active) with CAKI-1 renal. Further, the growth in the test on A498 renal was 36.2%; in the test with CCRF-CEM leukemia it was 6.56% (active); with MOLT-4 leukemia, 2.96% (active); with SR leukemia it was -3.83% (active); with RPMI-8226 leukemia it was 37.4%; in the test with OVCAR-8 ovarian, 26.9%. Besides, the growth with OVCAR-4 ovarian was 88.3%; with SK-OV-3 ovarian it was 35%; in the test with IGROV1 ovarian it was 65.4%; in the test on OVCAR-3 ovarian it was 37.1%; with HS 578T breast it was 59.3%; in the test on NCI/ADR-RES ovarian, 90.4%.

Take `C#C[C@@]1(O)[C@@H](CO)O[C@@H](n2cc(Br)c3c(Cl)ccnc32)[C@@H]1O`: the growth in the test with SK-MEL-2 melanoma was 68.7%; with EKVX NSCLC, 58.7%; with SN12C renal it was 23.7%; in the test on UO-31 renal, 45.2%; in the test on TK-10 renal it was 63.3%; in the test with A498 renal, -20% (active). The growth in the test with CCRF-CEM leukemia was 12.8%; with MOLT-4 leukemia it was 1.9% (active); in the test on SR leukemia, 22.4%; in the test with RPMI-8226 leukemia, 0.227% (active); in the test with OVCAR-8 ovarian, -42.5% (active); in the test with OVCAR-5 ovarian, 40.8%. Further, the growth in the test with OVCAR-4 ovarian was 26.9%; in the test on SK-OV-3 ovarian, 42.1%; in the test with IGROV1 ovarian it was 61%; in the test on OVCAR-3 ovarian, -9.54% (active); in the test with HS 578T breast, 40.9%; in the test on NCI/ADR-RES ovarian, 0.838% (active).

`CC[C@@]1(O)C(=O)OCc2c1cc1n(c2=O)Cc2c-1nc1ccccc1c2/C=N/OC(C)(C)C`: the growth with SK-MEL-2 melanoma was -17.8% (active); in the test on EKVX NSCLC, 17%; in the test on SN12C renal, 5.56% (active); in the test with UO-31 renal it was -64.8% (active); with TK-10 renal it was 1.26% (active); in the test with A498 renal it was -70.2% (active). For the same compound, the growth in the test with CCRF-CEM leukemia was 4.16% (active); in the test with MOLT-4 leukemia, -10.6% (active); in the test on SR leukemia, -6.28% (active); in the test with RPMI-8226 leukemia, -2.84% (active); in the test on OVCAR-8 ovarian it was 3.32% (active); with OVCAR-5 ovarian, 10.5%. The growth is 30.1% with OVCAR-4 ovarian; -15.7% (active) in the test with SK-OV-3 ovarian; 8.28% (active) with IGROV1 ovarian; -27.3% (active) in the test with OVCAR-3 ovarian; 33% with HS 578T breast.
